Experimental data as given in the supplement of paper PMC7801607.

Key:
CHO = assay: % viability of CHO cells (MTT); higher = less toxic; details: 48 h
Outline: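 Percent viability of CHO cells, relative to untreated cells, was read colorimetrically by tetrazolium (MTT) assay. Cells were seeded at 10^6 cells/well and treated for 48 h with compound at 2 or 20 µM in fresh medium.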

HepG2-A16-CD81 = assay: % inhibition of HepG2 viability (CellTiter-Glo); higher = more toxic; details: 5 µM
[1] = tested on: Plasmodium falciparum NF54 stage IV/V gametocytes; assay: % inhibition of gametocyte viability (PrestoBlue); higher = more inhibition; details: 48 h
Outline: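 Stage IV/V NF54 gametocytes were exposed to compound at 1 or 5 µM for 48 h at 37 °C under stationary, hypoxic conditions, then read by PrestoBlue fluorescence at 612 nm. The percent inhibition of gametocyte viability was normalised to vehicle and kill controls from one run.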

[2] = tested on: Plasmodium falciparum NF54 asexual blood stage; assay: % inhibition of asexual blood stage proliferation (pLDH); higher = more inhibition; details: 72 h
Outline: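 Ring-stage cultures of Plasmodium falciparum NF54 at 1% haematocrit and 2% parasitaemia were treated with compound at 2 or 20 µM in 96-well plates and kept for 72 h at 37 °C under 4% CO2, 3% O2 and 93% N2. Parasite survival was measured by the parasite lactate dehydrogenase assay, read colorimetrically at 620 nm. Percent inhibition of asexual proliferation was calculated relative to control wells, and the screen was carried out on two separate occasions.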

[3] = tested on: Plasmodium falciparum NF54 stage IV/V gametocytes; assay: % inhibition of gametocyte viability (ATP bioluminescence); higher = more inhibition; details: 24 h
Outline: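 Stage IV/V NF54 gametocytes were enriched on density gradients and seeded at 30,000 per well in 96-well plates with compound at 1 or 5 µM. Plates were incubated for 24 h at 37 °C. ATP was measured with the Promega BacTiter Glo bioluminescence system. Percent inhibition of gametocyte viability was normalised to DMSO and kill controls from a single run.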

[4] = tested on: Plasmodium falciparum NF54 stage IV/V gametocytes; assay: % inhibition of gametocyte viability (luciferase reporter); higher = more inhibition; details: 48 h
Outline: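 Percent inhibition came from luminescence and was normalised to controls in a single run. Gametocytes (stage IV/V, NF54-Pfs16-GFP-Luc line, 2% gametocytaemia, 2% haematocrit) were treated with compound at 1 or 5 µM and incubated for 48 h at 37 °C without agitation under hypoxia. Readings used 30 µL lysate with 30 µL Promega luciferin substrate on a GloMax-Multi+ reader, integrating for 10 s.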

[5] = tested on: Plasmodium berghei ANKA liver stage in HepG2-A16-CD81; assay: % inhibition of liver stage parasite viability (luciferase); higher = more inhibition; details: 5 µM; 48 h
Procedure: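 Single-concentration screen of the MMV Pandemic Response Box. P. falciparum NF54 asexual blood stages: pLDH assay, 72 h at 37 °C, 2 and 20 µM, n=2. Stage IV/V gametocytes (NF54): luciferase reporter (NF54-Pfs16-GFP-Luc, 48 h), ATP bioluminescence (24 h) and PrestoBlue (48 h) at 1 and 5 µM, n=1. P. berghei liver stage (luciferase in HepG2-A16-CD81, 48 h post infection) at 5 µM, n=4. All normalised to DMSO and kill controls as % inhibition.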
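For % inhibition of HepG2 viability (CellTiter-Glo) in this document: HepG2-A16-CD81 hepatoma cells plated as in the liver-stage assay but without sporozoites, with DMSO wells as negative and 25 µM puromycin as positive control.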

Compound	% viability of CHO cells (CHO; 2 µM) [%]	% viability of CHO cells (CHO; 20 µM) [%]	% inhibition of HepG2 viability (HepG2-A16-CD81) [%]	% inhibition of gametocyte viability ([1]; 1 µM) [%]	% inhibition of gametocyte viability ([1]; 5 µM) [%]	% inhibition of asexual blood stage proliferation ([2]; 2 µM) [%]	% inhibition of asexual blood stage proliferation ([2]; 20 µM) [%]	% inhibition of gametocyte viability ([3]; 1 µM) [%]	% inhibition of gametocyte viability ([3]; 5 µM) [%]	% inhibition of gametocyte viability ([4]; 1 µM) [%]	% inhibition of gametocyte viability ([4]; 5 µM) [%]	% inhibition of liver stage parasite viability [5] [%]
O=C(O)CCNC(=O)c1ccccc1	112	60.6	-2.32	< 0	-0.209	25.9	15.9	< 0	< 0	< 0	6.13	16
CCCCCOc1ccc(/C=C2\Oc3c(ccc(O)c3O)C2=O)c(O)c1	123	127	3.16	< 0	< 0	2.75	90.6	< 0	< 0	< 0	< 0	15.2
CCc1cc(O)c(Oc2ccc(C(N)=O)cc2F)cc1F	116	100	3.65	18.7	17.8	54.5	62.6	< 0	< 0	< 0	< 0	8.75
CN1c2ccc(Cl)cc2N(c2ccccc2)C(=O)c2cn(Cc3ccc(CN4CCOCC4)cc3)nc21	90.9	69.1	-4.81	18.2	30.1	0.489	23.7	0.0957	< 0	15.5	0.583	38.6
C=CCN(C(=O)OCc1ccc([N+](=O)[O-])cc1)C1CCN(CC[C@](C)(CN(C)S(=O)(=O)c2ccccc2)c2ccccc2)CC1	129	122	-6.75	4.29	13.4	59.7	78.9	< 0	32	2.56	< 0	–
O=C(CCc1ccc2c(c1)OCO2)NCc1ccc(-c2ccccc2F)cc1	87.7	94.9	8.8	< 0	< 0	-4.07	-11.2	4.23	< 0	< 0	< 0	43.9
CCc1c(OCC2CCC2)c2cc(F)ccc2[nH]c1=O	78.6	52.7	-2.38	14.3	2.83	26.9	36	7.14	< 0	< 0	< 0	–
O=S(=O)(Nc1ccc(-n2cccc2)cc1)c1ccc(Cl)c(Cl)c1	95	90.4	-0.822	< 0	< 0	6.75	24	< 0	< 0	< 0	< 0	38
O=C1[C@H](CC[C@H](O)c2ccc(F)cc2)[C@@H](c2ccc(O)cc2)N1c1ccc(F)cc1	94.9	113	-3.46	< 0	< 0	43.1	61	< 0	< 0	2.9	4.53	27.4
O=C(NCc1cccc2ccccc12)c1cccs1	101	134	7.63	13.5	24.3	-14.2	-4.95	< 0	< 0	< 0	< 0	-19.8
O=C(CP(=O)(O)O)NCCc1cccc(Oc2ccccc2)c1	108	84.2	0.91	16.8	19.8	30.7	29.5	2.33	< 0	< 0	< 0	27.3
COc1ccc2c(c1)cc(CNC(=O)c1cc3ccccc3o1)n2CC(=O)O	90.6	111	3.58	< 0	26	-3.06	7.62	1.71	< 0	< 0	< 0	24.3
Oc1cccc(C(Nc2nccs2)c2ccc3cccnc3c2O)c1 (centres undefined)	57.5	42.1	9.72	24.1	65.5	80	91.8	< 0	59.3	7.2	57.3	20.6
COc1ccc(NC(=O)c2cc3ccccn3n2)cc1	112	57	-0.446	< 0	10.6	20.3	87.1	< 0	< 0	< 0	< 0	-110
COc1cc2c(O)c3c(c(-c4ccc5c(c4)OCO5)c2cc1OC)C(=O)OC3	98	86.4	58.9	13	17.7	44.2	99.9	< 0	< 0	< 0	< 0	58.4
CC(C)(C)c1ccc(Oc2ccc(N)cc2)cc1	130	58.8	-4.14	< 0	67	-4.84	55.8	< 0	< 0	66.9	89.3	54.4
Cc1[nH]c2ccccc2c1CC(=O)N[C@@H](Cc1ccccc1)C(=O)N(C)c1ccccc1	80.4	56	4.27	25.2	23.6	-9.75	76.5	6.25	< 0	1.82	1.07	8.84
CCC[C@@H]1C[C@@H](C(=O)N[C@@H]([C@H]2O[C@H](SC)[C@H](O)[C@@H](O)[C@H]2O)[C@H](C)Cl)N(C)C1	89.5	103	5.96	10.3	24.2	72.9	93.2	< 0	1.18	< 0	< 0	92.2
